Source: ChEMBL document CHEMBL3988442, “University of Dundee, Small-Polar-MMV Screening Library” (2021)
Hit rate of the full screen: of about 48,000 compounds, about 13,000 (27%) showed an effect of 50% or more. The list shows a part of the results.

The molecules below were run on Wolbachia pipientis (assay: Anti-Wolbachia Cell-Based Screen). Conditions: 5 µM.
Type: functional
Design: scale not given: in the data most compounds retested in dose-response had high values

| SMILES | Percent Effect [%] |
| --- | --- |
| N#CCSCCCN1CCCC(C(=O)N2CCCCCC2)C1 (stereo not drawn) | 8.122 |
| CN(C)c1nc(N2CCCC2)nc2c1CCN(C(=O)c1ccco1)CC2.O=C(O)C(F)(F)F.O=C(O)C(F)(F)F | 15.95 |
| O=C(CNC1CCc2ncnn2C1)N(C1=CCCCC1)C1CC1 (stereo not drawn) | -15.4 |
| CNC(=O)C1CCN(C(=O)NCc2ccc(C)n2C)CC1 | -3.399 |
| CCOc1ncccc1C(=O)N1CCCC(c2nccn2CCOC)C1 (stereo not drawn) | -5.342 |
| COc1ccccc1C(=O)N(Cc1nc(C)cs1)CC1CCCO1 (stereo not drawn) | -4.042 |
| CCOCC(C)(C)NC(=O)Nc1cc(F)ccc1OC | -3.533 |
| CCn1c(CN(C)C)nnc1C1CCN(Cc2ccc(Cl)cc2F)CC1 | -5.252 |
| Cc1cc(N2CCC(Cc3ccncc3)C2)ncn1 (stereo not drawn) | 95.84 |
| N#Cc1ccccc1N1CCCN(C(=O)NCc2cc[nH]n2)CC1 | 136.7 |
| CSCC(CCO)NC(=O)Nc1cc(C)ccc1C (stereo not drawn) | -5.082 |
| CCOc1cccc(NC(=O)c2cc(C)on2)n1 | 91.67 |
| O=C(CCc1cscn1)NS(=O)(=O)c1ccc2ccccc2c1 | 3.955 |
| Cc1cccc(C(=O)N2C[C@@H]3[C@H](CC(=O)NC(C)C)[C@@H]3C2)n1.O=C(O)C(F)(F)F | -21.16 |
| COc1ccc(CNC(=O)CCSCc2csc(C)n2)cn1 | 99.67 |
| Nc1nnc(SCC(=O)NCC(O)c2ccccc2)s1 (stereo not drawn) | 7.273 |
| COc1ccc(C(=O)N2CC(=O)N(Cc3cccs3)CC(O)C2)cc1 (stereo not drawn) | 106.6 |
| CCC(c1ccccc1)N1CCN(C(=O)c2cc(C(N)=O)c[nH]2)CC1 (stereo not drawn) | -8.4 |
| Cc1ccc(C2(O)CCN(C(=O)CCn3ccc(=O)[nH]c3=O)CC2)nc1 | 97.51 |
| CC(=O)c1c(F)cccc1N1CCC(Cc2cccnc2)CC1 | -2.782 |
| CC(C)COC1CCN(C(=O)c2cc3ccccc3c(=O)[nH]2)CC1 | -14.3 |
| Cn1cc(S(=O)(=O)NCC2CCN(C(=O)c3ccoc3)CC2)cn1 | -16.26 |
| O=C(c1nn(-c2ccccc2F)cc1O)N1CCCC1 | -1.057 |
| Cc1cccc(N2CCN(S(=O)(=O)CCN)CC2)c1 | -3.019 |
| CS(=O)(=O)NCCNC(=O)C1(c2ccc(F)cc2)CC1 | 10.89 |
| CCC(NC(=O)c1coc(COc2cccc(F)c2F)n1)C(=O)NC (stereo not drawn) | -19.24 |
| COCCNC(=O)[C@@H]1CCO[C@@H]2CCN(c3ccc(C)nn3)C[C@@H]21 | -1.212 |

| SMILES | Percent Effect [%] |
| --- | --- |
| CCN(Cc1cc(Cl)ccc1OC)Cc1ncnn1CC | 0.2011 |
| Cc1nc(C(=O)N2CCN(C(=O)N(C)C)[C@@H]3CS(=O)(=O)C[C@@H]32)cs1 | -0.3934 |
| COCC(=O)N(CCC(=O)OC)CC1CCCO1 (stereo not drawn) | -0.04842 |
| CC(C)N(C(=O)Cn1nc2n(c1=O)CCCCC2)C1CCC1 | 81.53 |
| Cc1cc(C)c2cc(CNCc3ccco3)c3nn(C)c(=O)n3c2c1 | 111.5 |
| O=S(=O)(c1ccc(Cl)cc1)N1CCC(OCc2ccccn2)C1 (stereo not drawn) | -17.23 |
| CN(Cc1ccc([S+](C)[O-])cc1)c1ccc(Cl)cn1 (stereo not drawn) | -11.61 |
| Cc1nccn1C1CCCN(C(=O)c2ccc3nncn3c2)C1 (stereo not drawn) | 98.97 |
| Cc1cc(=O)n2ncnc2n1CC(O)c1ccccc1 (stereo not drawn) | -22.33 |
| CCc1nc(C(=O)N2CCN(CCc3ccc(OC)cc3)CC2)c[nH]1 | -9.12 |
| CC(C)Cn1ncc2cc(C(=O)N(C)Cc3cccc(O)c3)cnc21 | -1.61 |
| Cc1cnc(C(=O)N2CCN(C(=O)CC(C)C)[C@@H]3CS(=O)(=O)C[C@@H]32)cn1 | -11.52 |
| CC(=O)N1CC[C@@H](N2CCN(C)CC2)[C@@H]1Cc1ccccc1 | -7.108 |
| Cc1ccc(C(=O)N2C[C@H]3CC[C@@H]2CN(S(=O)(=O)N(C)C)C3)c(O)c1 | -19.11 |
| CS(=O)(=O)N1Cc2ccccc2CC2(CCN(Cc3ccccn3)C2)C1 (stereo not drawn) | 113.9 |
| COCc1noc(Cn2ncn3cccc3c2=O)n1 | -2.273 |
| CNC(=O)Cc1ccc(NC(=O)NCc2ncc(C)s2)cc1 | -0.2896 |
| CC(NC(=O)c1sccc1C1CC1)c1ccc2c(c1)CC(=O)N2 (stereo not drawn) | -4.532 |
| CN(Cc1cc2n(n1)CCCN(C(=O)N1CCCC1)C2)Cc1nccs1 | 94.61 |
| CCc1sc(-c2nnc(CNCCn3cccn3)o2)cc1C | -1.143 |
| C[C@@H]1CN(Cc2ccncc2)C[C@@]1(O)C1CC1 | 102.1 |
| CCn1ncc2c1CCCC2NCc1cccc2c1OCCO2 (stereo not drawn) | 5.32 |
| CN(Cc1ccc([S+](C)[O-])cc1)c1ccc(Br)cn1 (stereo not drawn) | -27.32 |
| O=C(c1cc(-c2cn[nH]c2)nc2cc(F)ccc12)N1CCS(=O)(=O)CC1 | -15.17 |
| Cc1nccn1-c1ccc(NC(=O)C2CCCN2CC2CC2)cc1 (stereo not drawn) | 11.95 |
| c1csc(-c2nc(CN3CCN(c4cnccn4)CC3)co2)c1 | -1.577 |
